Screens: PubChem, National Center for Advancing Translational Sciences (NCATS)
Compounds with a hit are over-represented: about 3.1% of the library has one in this group of screens.
PMP22 txn: PMP22 gene transcription modulation; Potency, µM (series often up to 57.5 µM), for the others: at the top dose activity change, negative = inhibition, usual class: inhibitors; hit rate 2% among 43,000; S16 Pmp22-F2sN Schwann cells, FLuc/NLuc coincidence luminescence, 24 h; active = clear falling dose curves in both reporters; inconclusive = both reporters move, but less clearly or upward; inactive = either reporter flat; the % is the NLuc reporter signal
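Transcriptional readout in edited S16(c9) cells: two luciferases reported from the Pmp22 locus, measured in turn after 24 h compound incubation.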
SKOV3 invasion: blocks SKOV3ip1 adhesion and invasion in omental model | Potency, µM (highest dose often 45.8 µM), for inactives: top-dose activity change, negative = inhibition, usual class: inhibitors | SKOV3ip1-GFP adhesion/invasion on 3D omental model, fluorescence | hit rate 0.1% among 46,000;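 note: plate controls were DMSO wells for no effect and tomatine positive control wells for full effect; nearly all actives have a fitted effect of over 65% in size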
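qHTS, 4-pt dose (0.36-46 umol/L); SKOV3ip1-GFP, 1,200 cells/well, no FBS; primary omental fibroblast/mesothelial co-culture 48 h pre-grown; 2 h RT + 16 h 37 C; PBS wash, 4% PFA; GFP count 488/509 nm.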
S16 viability: toxic to S16 Pmp22-F2sN Schwann cells; Potency, µM (highest dose often 57.5 µM), for the others: at the top dose activity change, negative = cytotoxicity, hits mostly cytotoxic; hit rate 0.48% among 43,000; S16 Pmp22-F2sN Schwann cells viability, CellTiter-Glo, 24 h; note: nearly all actives have a fitted effect of over 65% in size
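Used to flag compounds lowering reporter output through toxicity, this quantitative HTS measures ATP-based CellTiter-Glo luminescence in S16 Pmp22-F2sN Schwann cells after 24 h compound exposure at 37C.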
p53null 32C kill: selectivity test: cytotoxicity in p53 null cells, permissive temperature. hit rate 0.62% among 55,000. H1299-neo p53 null cells, ATP luminescence, 24 h, 32C. Potency, µM (doses to about 46.1 µM), without a hit: at the highest dose activity change, negative = cytotoxicity, actives largely listed as cytotoxic;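 note: 0% = DMSO only and -100% = full killing by 100 µM tamoxifen; nearly all actives have a fitted effect of over 55% in size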
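H1299-neo (p53-null) cells, 600/well, were pre-incubated overnight at 37C, then exposed to compounds at up to 46 uM for 24 hr at 32C. Viability was measured as ATP content by luminescence, and AC50 values came from Hill fits.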
mTORC1 inh: mTORC1 pathway inhibition measured by phospho-rpS6; hit rate 0.78% among 44,000; Tsc2-/- p53-/- MEF, phospho-rpS6 immunofluorescence/PI, 24 h; Potency, µM (titrated, usually from 38.3 µM), for inactives: at the highest dose activity change, negative = inhibition, usual class: inhibitors;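 note: plate controls were DMSO for no effect and rapamycin for full effect; nearly all actives have a fitted effect of over 50% in size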
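Cell-based qHTS: Tsc2-/- p53-/- MEF, 24 h cpd, 37 °C; fix/perm, anti-phospho-S6 Alexa-488 + PI; Acumen 488 nm scan; pS6/PI ratio, % positive cells; rapamycin 7.5 nM = inhibition ref; PI count = viability.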
p53null 39C kill: selectivity test: cytotoxicity in p53 null cells, nonpermissive temperature; H1299 p53-null (neo) cells, 39C, ATPlite viability, 24 h; Potency, µM (doses to about 46.1 µM), for inactives: top-dose activity, negative = cell killing, usual class: cytotoxic; hit rate 0.97% among 55,000;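 note: 0% = DMSO only and -100% = full killing by 100 µM tamoxifen; nearly all actives have a fitted effect of over 50% in size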
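ATP-luminescence viability readout (ATPlite, 20 min RT) after 24 hr compound treatment at 39C of H1299-neo or H1299-p53A138V cells; titration up to 46 uM; normalized to DMSO and 100 uM tamoxifen; Hill-fit AC50.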
Numbers without * were called inactive; i = inactive; ? = inconclusive; / = no result given. Unless noted, calls come from the whole dose curve; as a rule, active = well fitted curve in the direction sought with a large enough effect; inconclusive = small, poorly fitted or top-dose-only effect, or another doubt; inactive = no such curve, though single readings can be large; an effect the other way counts as inactive or inconclusive. Unless noted, % is set by controls: 0 for no effect and ±100 for the full control effect; potency is the fitted concentration of half-maximal effect.

SMILES	PMP22 txn	SKOV3 invasion	S16 viability	p53null 32C kill	mTORC1 inh	p53null 39C kill
CO[C@H]1C=CC=C(C)C(=O)NC2=CC(=O)C(NCCN(C)C)=C(C[C@@H](C)C[C@H](OC)[C@@H](O)[C@@H](C)C=C(C)[C@@H]1OC(N)=O)C2=O	/	-7%	/	/	/	/
O=C(Nc1nnc(SCC(=O)N2CCCc3ccccc32)s1)c1ccccc1	/	/	/	7.9µM*	/	/
Cc1ccc(C)c(NC(=O)Cn2nnc(C(=O)NCc3ccccc3Cl)c2N)c1	?	?	14µM*	7%	-4%	8%
CSc1ccc(CCNC(=O)CCCn2c(=O)c3cccn3c3ccccc32)cc1	-11%	i	6%	59%	?	13µM*
NC(=O)c1cccc2cn(-c3ccc([C@@H]4CCCNC4)cc3)nc12	/	-9%	/	/	/	/
Cc1ccc(-c2cc(-c3ccccc3)no2)c(O)c1	/	/	/	7.9µM*	/	/
Fc1ccccc1Cc1cn2cc(-c3ccc(Cl)cc3)nc2s1	-10%	i	14%	?	0%	?
Cc1ccc(NC(=O)CSc2[nH]c(=O)ncc2C)cc1	4%	0%	-2%	11µM*	3%	13µM*
O=C1C2=C(Nc3ccccc3SC2c2ccccc2C(F)(F)F)c2ccccc21 (configuration not stated)	13µM*	i	?	-17%	?	?
COc1cccc2c1CCCC2CCCN1CCN(C2CCCCC2)CC1 (configuration not stated)	/	2%	/	/	/	/
CC(C)C[C@@H](N)[C@H](O)C(=O)N[C@H](C(=O)N[C@H](C(=O)N[C@@H](CC(=O)O)C(=O)O)C(C)C)C(C)C	/	-5%	/	/	/	/
CCOC(=O)C1CCN(S(=O)(=O)c2cc(Br)cc3c2N(C(=O)CC)CC3)CC1	5%	i	2%	-6%	-2%	37%
COc1cc(C2CC(=O)c3c([nH]c(C(=O)OC4CCCCC4)c3C)C2)cc(OC)c1OC (configuration not stated)	18µM*	?	?	-18%	?	2%
CC(=O)c1cccc(NC(=O)c2cc(-c3ccc4c(c3)OCCO4)on2)c1	7%	i	3%	2µM*	-16%	3.2µM*
CCCCOCc1cc(CN2CCN(c3cccc(Cl)c3)CC2)c(O)c2ncccc12	2.7µM*	-23%	?	7%	?	-7%
CON=C(C(=O)N[C@@H]1C(=O)N2C(C(=O)O)=C(Cn3ccc(=N)n3CCO)CS[C@H]12)c1csc(N)n1	/	-9%	/	/	/	/
CCN(c1ccccc1)S(=O)(=O)c1cc(C(=O)Nc2ccc(Br)cc2)ccc1F	?	-43%	-17%	57%	15µM*	15%
CC(=O)Nc1cccc(-n2c(=O)n(C3CC3)c(=O)c3c(Nc4ccc(I)cc4F)n(C)c(=O)c(C)c32)c1	/	11%	/	/	/	/
Clc1ccc2ncc(-c3cccc(NC4CNC4)n3)n2c1	/	20%	/	/	/	/
CNC(=O)C1CCN(Cc2cc3ccccc3n2Cc2ccccc2C)CC1	?	-3%	-23%	1%	-13%	5%
CCOc1ccc(/C=C/c2nc3ccccc3n2S(=O)(=O)c2cccc(Cl)c2)cc1	?	-14%	?	13µM*	-1%	6.3µM*
O=c1[nH]c(-c2ccc(C(F)(F)F)cc2)nc2c1CSCC2	/	-16%	/	/	/	/
CCCOc1ccc(C(=O)Nc2ccc(NC(=O)c3ccccc3)c(C)c2)cc1	?	-7%	-1%	-3%	13µM*	-11%
COC(=O)c1ccc(COc2ccccc2/C=C(\C#N)C(=O)NC(C)C)cc1	/	/	/	12%	/	19%
Cc1ccc(Cl)cc1N1CCN(C(=O)C2CCN(Cc3nc(-c4cccc(Cl)c4)oc3C)CC2)CC1	?	-6%	?	0%	2%	25µM*
